From PubChem BioAssay (Tox21)
Inconclusive results are not listed. Unmarked numbers belong to inactive results. Calls follow the shape of the dose curve; as a rule, active = well fitted cell-killing curve with a large enough effect in the repeat runs; inconclusive = weak or mixed curves, or effect the other way; inactive = flat fitted curve, though single readings scatter.

assay: qHTS assay to identify small molecule antagonists of the retinoid acid receptor (RAR) signaling pathway - cell viability counter screen (AID 1159551); details: C3RL4 cells viability, ATP luminescence (CellTiter-Glo), 6 h; series mostly up to 92.4 µM; activity change, negative = cytotoxicity: at the top concentration; also: nearly all actives have a fitted effect of over 35% in size
Procedure, shortened: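 Following overnight attachment, C3RL4 reporter cells received DMSO-dissolved compounds and then retinol (1 uM final). Six hours later at 37 C, ATP content was measured by CellTiter-Glo luminescence.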
% is scaled to controls: 0 for no effect and ±100 for the full control effect.

Which “activity change, negative = cytotoxicity” value does the source give for `O=S(=O)(c1ccccc1)c1ccc(Cl)cc1` here?
Its value is -1.11%.

Which “activity change, negative = cytotoxicity” value does the source give for `CCCCC(CC)COC(=O)COc1ccc(Cl)cc1C` (centres undefined) here?
The value was -0.621%.

Which “activity change, negative = cytotoxicity” value does the source give for `CCn1nc(C)c2c1C(=O)NCC(c1ccc(O)cc1)=N2` here?
The value was 3.12%.

With `CCCC1C(CC)=CC(CC)=CN1c1ccccc1` (centres undefined) as the molecule, how does the “activity change, negative = cytotoxicity” value read?
Its value is -3.68%.

For `O=S1OCCO1`, which “activity change, negative = cytotoxicity” value is on record?
Its value is 1.4%.

Which “activity change, negative = cytotoxicity” value does the source give for `Nc1ccc(S(=O)(=O)O)c(N)c1` here?
Its value is 0.965%.

Which “activity change, negative = cytotoxicity” value does the source give for `NC(=O)Nc1ccc(Cl)cc1` here?
The value was 3.68%.

For `O=C(C(=O)c1ccccc1)c1ccccc1`, which “activity change, negative = cytotoxicity” value is on record?
Its value is 1.54%.

For `N#C[C@@H]1C[C@@H]2C[C@@H]2N1C(=O)[C@@H](N)C12CC3CC(CC(O)(C3)C1)C2`, which “activity change, negative = cytotoxicity” value is on record?
The value was -0.925% [at 42.5 µM].

With `CCC(C)(O)CCC=C(C)C` (centres undefined) as the molecule, how does the “activity change, negative = cytotoxicity” value read?
The value was 5.31%.

For `CN1CCN(CCCN2c3ccccc3Sc3ccc(S(=O)(=O)N(C)C)cc32)CC1`, which “activity change, negative = cytotoxicity” value is on record?
Its value is -0.252% [at 42.5 µM].

With `CCCCCCOC(=O)CCCCCCCC(=O)OCCCCCC` as the molecule, how does the “activity change, negative = cytotoxicity” value read?
The value was 1.29%.

With `CC(=O)Nc1ccccc1C` as the molecule, how does the “activity change, negative = cytotoxicity” value read?
Its value is -0.836%.

For `Oc1cc(O)c(Cl)cc1Cl`, which “activity change, negative = cytotoxicity” value is on record?
Its value is 3.91%.

For `CC(=O)OCC(=O)[C@@]12OC(C)(C)O[C@@H]1C[C@H]1[C@@H]3C[C@H](F)C4=CC(=O)C=C[C@]4(C)[C@@]3(F)[C@@H](O)C[C@@]12C`, which “activity change, negative = cytotoxicity” value is on record?
Its value is -1.36% [at 42.5 µM].

With `CC(CCO)CCc1ccccc1` (centres undefined) as the molecule, how does the “activity change, negative = cytotoxicity” value read?
Its value is 1.83%.

With `CCOCCn1c(C2CCN(CCc3ccc(C(C)(C)C(=O)O)cc3)CC2)nc2ccccc21` as the molecule, how does the “activity change, negative = cytotoxicity” value read?
Its value is -1.16% [at 42.5 µM].

With `CCCC(=O)O[C@]1(C(=O)COC(=O)CC)CC[C@H]2[C@@H]3CCC4=CC(=O)CC[C@]4(C)[C@H]3[C@@H](O)C[C@@]21C` as the molecule, how does the activity change, negative = cytotoxicity read?
The activity change, negative = cytotoxicity was -1.52% [at 19 µM].

For `O=[N+]([O-])c1cccc(S(=O)(=O)NCCNS(=O)(=O)c2cccc([N+](=O)[O-])c2)c1`, which “activity change, negative = cytotoxicity” value is on record?
The value was -1.81% [at 42.5 µM].
